Among all 300,000 compounds or so, about 4,000 (1.3%) were called active.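 How the source made its calls: active means mean replicate score, as percent of positive control median, at least 50; inconclusive means mean below 50 but one replicate at or above 50; inactive means mean and every replicate below 50.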 For the sample, actives were picked, then their nearest neighbours and some compounds at random.

This test is described as follows: S. pyogenes SKKanGAS growth inhibitors in kanamycin, primary screen, streptokinase expression inhibitor project, SKKanGAS strain, BacTiter-Glo luminescence (AID 1662).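 Further: strain carries kanamycin resistance gene driven by streptokinase promoter and grows in 40 µg/ml kanamycin; loss of luminescence reflects streptokinase promoter inhibition or plain growth inhibition; 0% = median of DMSO wells and 100% = positive control at its reference dose.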 To be noted: 6 h, at 7.5 µM, stronger effect = higher value.
What is called inhibition is the drop in the measured response relative to a control, in per cent. As to `Nc1c(Cl)cc(-c2csc(N3CCCC3c3nc4cc(Cl)c(Cl)cc4n3CCOCCO)n2)cc1Cl` (stereo not given), the inhibition is 62.1% (active).

Turning to `CCCCN(CC)C(=S)Nc1ccc2nc3n(c(=O)c2c1)CCCCC3`, the inhibition was 2.4% (inactive).

For the molecule `CCCCCCOc1ccc(OC(=O)c2cccnc2)cc1`, the inhibition is -1.41% (inactive).

Take `COc1ccc(NC(=O)CN(C)C(=O)/C=C/c2cn(Cc3ccccc3)nc2-c2cccnc2)cc1`: the inhibition is 18.3% (inactive).

As to `CSc1c(SCc2ccccc2)cnn(Cc2ccccc2)c1=O`, the inhibition is 66.2% (active).

For the molecule `O=C(O)CCC(=O)Nc1ccc(OCC2CCCO2)cc1` (stereo not given), the inhibition was 1.88% (inactive).

On to `CCOCCCNC(=O)c1ccc(CS(=O)(=O)c2cccc(C(F)(F)F)c2)o1`, for which the inhibition was -1.72% (inactive).

With `Cc1cc(N=Nc2ccc3ccccc3c2)ccc1O`, the inhibition was 81.9% (active).

Turning to `COc1cc2ccccc2cc1C(=O)Nc1ccc(NC(=O)c2cccs2)cc1`, the inhibition is 64.7% (active).

As to `CCOC(=O)C1(Cc2ccccc2C)CCCN(C(=O)CN2C(=O)CSC2=O)C1` (stereo not given), the inhibition is 5.85% (inactive).

With `Cc1c(CC(=O)NCCCCCC(=O)O)c(=O)oc2cc3occ(-c4ccccc4)c3cc12`, the inhibition is 18.7% (inactive).

Consider `N#Cc1ccc(Oc2cc(C(F)(F)F)nc(-c3ccccn3)n2)cc1`, for which the inhibition was -2.81% (inactive).

Turning to `Cc1ccc(NC(=O)C2CC(=O)N(c3ccc4c(c3)OCCO4)C2)cc1S(=O)(=O)N1CCCCCC1` (stereo not given), the inhibition is -2.91% (inactive).

For `CC(CC(=O)Nc1cc(C(F)(F)F)ccc1Cl)c1ccccc1` (stereo not given), the inhibition is 24.4% (inactive).

Take `CS(=O)(=O)N(Cc1ccccc1Cl)c1ccc(C(=O)NCc2cccnc2)cc1`: the inhibition was -5.28% (inactive).

With `COc1cc(C2C(C(=O)c3ccco3)=C(O)C(=O)N2c2cc(C)on2)ccc1OCc1ccccc1` (stereo not given), the inhibition is 2.64% (inactive).

With `O=C(Nc1cccc(Cl)c1)c1cncn1-c1ccc(F)cc1`, the inhibition is -0.257% (inactive).

For `CCOC(=O)/C(C#N)=C/c1cn(CCC(=O)O)nc1-c1ccc(Br)cc1`, the inhibition was -0.784% (inactive).

For the molecule `CCc1ccc(NC(=O)CN2C(=O)COc3ccc(S(=O)(=O)N4CCCC4)cc32)cc1`, the inhibition is 2.1% (inactive).

`CC1=C2C(=O)OC(c3ccoc3)C2(C)CCC1` (stereo not given): the inhibition was -13.7% (inactive).

Regarding `Cc1scc(C(=O)NNC(=S)NCC(C)C)c1C`, the inhibition is -0.356% (inactive).

Consider `CC(=O)NC(=S)Nc1ccc(NC(=S)NC(=O)c2ccc([N+](=O)[O-])cc2)cc1`, for which the inhibition is 60.3% (active).

Take `O=[N+]([O-])c1ccc(N(CCO)Cc2ccccc2)c([N+](=O)[O-])c1`: the inhibition was 4.42% (inactive).

With `COc1cc(C(=O)NCC(=O)N2CC=C(c3ccccc3)CC2)cc(OC)c1OC`, the inhibition was 9.79% (inactive).

On to `C/C(=N\NC(=O)OC(C)(C)C)c1ccc[nH]1`, for which the inhibition is -6.42% (inactive).

For the molecule `CCNC(=O)c1cnn(-c2ccccc2)c1-c1ccccc1`, the inhibition was -2.93% (inactive).

`COc1ccc(Cc2nc(-c3ccccn3)no2)cc1OC`: the inhibition is 29.5% (inactive).

`O=C(CCCO)N/N=C/c1cc(Br)ccc1O`: the inhibition was -3.72% (inactive).

`O=C(O)c1ccccc1CSc1nc2ccccc2s1`: the inhibition was 38.1% (inactive).

For `CC(C)c1ccc(NC(=S)NNc2ccc(Cl)c(C(=O)O)c2)cc1`, the inhibition was 5.7% (inactive).

With `COc1ccccc1C1C(C(N)=O)=C(C)Nc2nc(CCCO)nn21` (stereo not given), the inhibition is -3.27% (inactive).

As for `CS(=O)(=O)N1CCN(CC(=O)NC2CCCC2)CC1`, the inhibition was -2.39% (inactive).

As for `CCOC(=O)C1=C(C)Nc2sc(C(=O)c3ccc(Br)cc3)c(N)c2C1c1ccc(C(=O)OC)cc1` (stereo not given), the inhibition was 22% (inactive).

In the case of `Cc1cccc(C(=O)NC(=S)N(C)C2CCCCC2)c1`, the inhibition was 55.3% (active).

Regarding `Cc1nc(Cl)cc(N/N=C/c2ccccc2)n1`, the inhibition is -4.1% (inactive).

For `Cc1[nH]n(-c2cccc(Cl)c2)c(=O)c1-c1ccc(Cl)cc1`, the inhibition was 39.1% (inactive).

Turning to `COc1cccc2sc(NNC(=O)c3nc4ccccc4s3)nc12`, the inhibition is 92.6% (active).

As to `O=C(CSc1nc(Nc2ccccc2)nc(N2CCOCC2)n1)Nc1cc(Cl)ccc1O`, the inhibition was 78.3% (active).

Regarding `COC(=O)C1=C(C)NC2=C(C(=O)c3ccccc32)C1c1ccc(-c2ccc(C(=O)O)cc2)o1` (stereo not given), the inhibition was 60.6% (active).

For the molecule `CCOC(=O)C1=C(CCc2ccccc2)NC(=O)NC1c1ccc2ccccc2c1` (stereo not given), the inhibition was 19.2% (inactive).

On to `O=S(=O)(c1cccc(C(F)(F)F)c1)N1CCN(c2cnccn2)CC1`, for which the inhibition was 0.567% (inactive).

Regarding `O=c1[nH]cnc2c1c(-c1ccccc1)cn2-c1ccc(F)cc1`, the inhibition was -1.74% (inactive).

In the case of `CC(C)(C)C(=O)NNC(=O)c1ccc(Oc2cc(Cl)cc(Cl)c2)o1`, the inhibition is 0.127% (inactive).

Regarding `COc1ccc(C(=O)NNC(=S)NC(=O)c2ccccc2[N+](=O)[O-])cc1`, the inhibition was -1.63% (inactive).

In the case of `COC(C/C=C/C(=O)[C@@H](C)OCc1ccccc1)OC`, the inhibition is -2.55% (inactive).

With `COc1cccc(CNC(=O)Cc2csc(Nc3nc(=S)[nH]c4ccccc34)n2)c1`, the inhibition was 5.91% (inactive).

Regarding `COc1ccc(N=Nc2c(-c3ccc(OC)cc3)[nH]oc2=O)cc1`, the inhibition was 6.47% (inactive).

With `CCC(NC(=O)C1CCCC1)c1ccc(C)cc1` (stereo not given), the inhibition is 5.2% (inactive).

Turning to `O=C(Nc1nnc(-c2ccccc2)o1)c1cc(-c2cccs2)nc2ccccc12`, the inhibition is 92.3% (active).

`CC(C)C(=O)Nc1ccc2c3c(cccc13)CC2`: the inhibition was -4.74% (inactive).

As to `CCC(=O)Nc1nc2ccccc2n1Cc1ccccc1C`, the inhibition was 61.8% (active).

With `CC1CCCCC1NC(=O)CCS(=O)(=O)c1ccc2c(c1)NC(=O)CO2` (stereo not given), the inhibition is 6.59% (inactive).

With `CSCCC(NS(=O)(=O)c1ccccc1F)C(=O)N1CC=C(c2ccccc2)CC1` (stereo not given), the inhibition is -1.43% (inactive).

As for `COc1cc2c3c(c1)/C(=C1/SC(=S)NC1=O)C(=O)N3C(C)(C)C=C2C`, the inhibition is 61.3% (active).

Take `CC(=O)Nc1ccc(Nc2ncnc3c2nnn3Cc2ccccc2Cl)cc1`: the inhibition was 1.15% (inactive).

As to `O=C(NCCS(=O)(=O)N1CCN(c2ccccc2)CC1)c1ccco1`, the inhibition was -0.162% (inactive).

Take `CC(Oc1ccc2ccccc2c1)C(=O)NNC(=S)NC(=O)c1ccco1` (stereo not given): the inhibition is 128% (active).

`C=CCn1c(C23CC4CC(CC(C4)C2)C3)n[nH]c1=S`: the inhibition is 1.54% (inactive).

`COc1ccc(C(=O)NC(=S)N2CCCCC2c2cccnc2)cc1OC` (stereo not given): the inhibition was 5.87% (inactive).

Regarding `O=C1CC2(CCCC2)Oc2ccc(Cl)cc21`, the inhibition was 9.19% (inactive).

`Cc1cc(C)cc(N(CCC#N)C(=O)CN2C(=O)NC3(CCCC3)C2=O)c1`: the inhibition is -1.7% (inactive).

As for `N=c1c2c(-c3ccccc3)c(-c3ccccc3)oc2ncn1Cc1ccco1`, the inhibition was 63.5% (active).

For the molecule `CCOC(=O)c1ccccc1NS(=O)(=O)c1c(C)nc2sccn2c1=O`, the inhibition was -2.29% (inactive).

On to `Nc1cccc2c1C(=O)N(Cc1nnc(-c3ccccc3Br)o1)C2=O`, for which the inhibition was -13.7% (inactive).

Take `NC(=O)NC(=O)CSc1nc2cc([N+](=O)[O-])ccc2n1-c1cccc(C(F)(F)F)c1`: the inhibition was 97.7% (active).

Consider `Cn1ccc(NC(=O)Nc2ccc(Cl)cc2)n1`, for which the inhibition is -3.73% (inactive).

`CCOc1ccc(C(=O)Nc2cc(Cl)ccc2-n2cncn2)cc1OC`: the inhibition is -2.54% (inactive).

As for `Cc1ccsc1C(=O)OCC(=O)c1cc(C)n(CC2CCCO2)c1C` (stereo not given), the inhibition was 9.42% (inactive).

For the molecule `CCC(=O)N1CCN(c2ccccc2NC(=O)COc2cccc(C)c2C)CC1`, the inhibition is 5.73% (inactive).

In the case of `CC(=O)N/C(=N/c1nc(C)cc(C)n1)Nc1ccc(F)cc1F`, the inhibition was -6.21% (inactive).

For the molecule `O=C1NN(c2ccccc2)C(=O)/C1=C/c1ccc(-c2cccc(C(=O)O)c2)o1`, the inhibition was -2.46% (inactive).

With `CCCCn1c(SCC(=O)NCC2CCCO2)nc2ccc(N3CCOCC3)cc2c1=O` (stereo not given), the inhibition was 2.53% (inactive).

`O=C(c1ccccc1)N1N=C(c2ccccc2O)CC1c1ccc(Br)cc1` (stereo not given): the inhibition was 18.1% (inactive).

With `Cc1cccc(-c2nc3ccccc3c(=O)n2NC(=O)Cc2ccc(Cl)cc2)c1`, the inhibition was -2.71% (inactive).

Regarding `CCn1c(SCC(=O)NC2CC2)nnc1-c1ccccn1`, the inhibition is 0.558% (inactive).

For the molecule `CN(C)CCn1c2c(c(SCC(=O)NCc3ccccc3)nc1=O)CCC2`, the inhibition was -2.81% (inactive).

In the case of `Cc1nn(-c2ccccn2)c2c1C(c1ccncc1)C1=C(CC(C)(C)CC1=O)N2` (stereo not given), the inhibition was -3.06% (inactive).

Consider `CC(CNc1ccc([N+](=O)[O-])cc1)NC(=O)c1ccccc1Br` (stereo not given), for which the inhibition was -0.0993% (inactive).

`O=C(NC1CC1)c1ccc(-c2ccccc2)cc1`: the inhibition was 1.81% (inactive).

Regarding `COc1ccc(Cl)cc1N(CC(=O)N1CCCCC1)S(C)(=O)=O`, the inhibition was -8.05% (inactive).

For `Cc1cc(N2C(=O)C(O)=C(C(=O)c3ccc(C)o3)C2c2ccc(OCc3ccccc3)cc2)no1` (stereo not given), the inhibition is 106% (active).

Turning to `CCOC(=O)c1oc2ccccc2c1NC(=O)c1cccs1`, the inhibition was -5.47% (inactive).

With `COC(=O)C1(C)NC(c2ccc(C)cc2)C2C(=O)N(c3ccc(F)cc3)C(=O)C21` (stereo not given), the inhibition was 0.707% (inactive).

As for `CCOc1ccc2nc(Nc3nc4ccc(NC(C)=O)cc4s3)sc2c1`, the inhibition was 62.6% (active).

As for `O=C(Nc1nnc(C2COc3ccccc3O2)o1)c1ccc(F)cc1` (stereo not given), the inhibition is 103% (active).

As to `O=S(=O)(Nc1ccc(-c2ccc(N3CCOCC3)nn2)cc1)c1cc(Cl)ccc1Cl`, the inhibition was 18.8% (inactive).

For the molecule `Cc1ccc(-c2nn(-c3ccccc3)cc2/C=C2\SC(=S)N(CCCCCC(=O)O)C2=O)o1`, the inhibition is 103% (active).

On to `O=[N+]([O-])c1ccc(O)c(/C=N/Nc2ccccc2[N+](=O)[O-])c1`, for which the inhibition is 17.8% (inactive).

Consider `CC(=O)Nc1ccc(/C=N/NC(=O)c2cccs2)cc1`, for which the inhibition is 5.44% (inactive).

Turning to `CC(C)(C)NC(=O)C(=O)NN=C1CCCCCCC1`, the inhibition is -3.09% (inactive).

Regarding `O=C(CN1CCSCC1)N/N=C/c1ccc(F)cc1F`, the inhibition was -4.84% (inactive).

Take `O=C(Cc1c(F)cccc1Cl)N1CCN(C(=O)c2ccco2)CC1`: the inhibition is -1.63% (inactive).

In the case of `CCN(CC)S(=O)(=O)c1ccc(N(C)Cc2ccc(C(F)(F)F)cc2)nc1`, the inhibition was -5.95% (inactive).

In the case of `CCCC(=O)NC(Nc1ccccc1OC)C(Cl)(Cl)Cl` (stereo not given), the inhibition was 1.6% (inactive).

Take `COCCCNC(=O)CSc1nc2ccc(N3CCOCC3)cc2c(=O)n1CCc1ccccc1`: the inhibition was 34.6% (inactive).

Values taken from PubChem BioAssay AID1662 (Broad Institute, 2009).
